Sampled rows, rich in hits. Any-hit rate of the full collection: about 10%.
GLS inhibitor: inhibitors of human glutaminase (GLS); O94925; hit rate 0.21% among 410,000; Potency, µM (series often up to 45.5 µM), inactives show top-dose activity change, negative = inhibition, hits mostly inhibitors; GLS enzymatic activity, qHTS titration; further: on the % scale 0 is the no-effect control and ±100 the full control effect
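hKGA in 45 mM KH2PO4 pH 8.2, 0.02% Tween-20 with pin-transferred compounds; 1 mM L-glutamine (stock) plus glutamate oxidase/HRP/Amplex Red coupling added. Fluorescence read initially and after 30 min at RT.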
G9a block: inhibitors of human histone lysine methyltransferase G9a. G9a H3K9 monomethylation, AlphaScreen, 2 h. Potency, µM (top dose mostly 102 µM), for inactives: at the top dose activity, negative = inhibition, hits mostly inhibitors. hit rate 8.8% among 350,000; further: on the % scale 0 is the no-effect control and ±100 the full control effect; nearly all actives have a fitted effect of over 75% in size
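Step 1: enzyme (final 20 nM) with compound, 15 min RT. Step 2: substrate peptide 500 nM and SAM 20 uM, 2 h RT. Step 3: anti-H3K9me1 antibody and AlphaScreen beads, 10 min, then plate read.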
JMJD2A Tudor: inhibitors of human JMJD2A Tudor domain. O75164. AlphaScreen JMJD2A-Tudor / H3K4me3 peptide binding. Potency, µM (highest dose often 114 µM), for the others: top-dose activity change, negative = inhibition, usual class: inhibitors. hit rate 4.4% among 390,000. AID 504339; further: on the % scale 0 is the no-effect control and ±100 the full control effect; nearly all actives have a fitted effect of over 50% in size
BAZ2B inh: blocks human BAZ2B | Potency, µM (doses to about 114 µM), for inactives: at the top dose activity change, negative = inhibition, usual class: inhibitors | AlphaScreen BAZ2B-H3K14Ac peptide displacement | hit rate 4.4% among 360,000; further: on the % scale 0 is the no-effect control and ±100 the full control effect; nearly all actives have a fitted effect of over 60% in size
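Protein-peptide AlphaScreen: BAZ2B 50 nM, b-H3K14Ac 50 nM, 1x PBS pH 7.4 + 0.01% Tween-20. Preincubation 30 min RT; cpd 30 min RT (top 110 uM); beads 20 min RT, light-protected.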
HP1b binding inh: HP1-beta chromodomain-methylated histone interaction inhibition | P83916 | AlphaScreen HP1-beta / biotin-H3K9me3 peptide binding | Potency, µM (titrated, usually from 114 µM), for the others: at the top dose activity change, negative = inhibition, usual class: inhibitors | hit rate 0.56% among 390,000 | AID 540317; further: nearly all actives have a fitted effect of over 70% in size
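HP1-beta protein (50 nM final) preincubated 30 min at room temperature with biotinylated H3(1-18)K9me3 peptide (50 nM) in PBS pH 7.4, 0.01% Tween-20, then compound added for 30 min. AlphaScreen streptavidin donor/nickel chelate acceptor beads (10 ug/mL final), 30 min dark, luminescence read.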
An asterisk follows results filed as active; ? = inconclusive; · = not tested or not shown; [ ] = remark or other dose. The call rests on the fitted dose curve; in most records, active means well fitted curve in the direction sought with a large enough effect; inconclusive means small, poorly fitted or top-dose-only effect, or another doubt; inactive means no such curve, though single readings can be large; an effect the other way counts as inactive or inconclusive. Potency means the concentration at half of the fitted maximal effect.

SMILES	GLS inhibitor	G9a block	JMJD2A Tudor	BAZ2B inh	HP1b binding inh
CNCCCC1c2ccccc2C=Cc2ccccc21	5%	22%[59 µM]	-14%	-3%	10%
Cc1cc2occ(CC(=O)N(C)CC(=O)Nc3ccccc3Cl)c2cc1C	6%	-4%	-22%	3%	16%
Cc1ccc(CC2SC(N)=NC2=O)cc1 (centres undefined)	1%	16%	-23%	-39%	55%
Cn1c(=O)c2[nH]c(SCCN3CCCCC3)nc2n(C)c1=S	6%	·	-21%	·	5%[57 µM]
COc1ccc(Br)cc1CN1CCN(S(=O)(=O)Cc2ccccc2)CC1	7%	20µM*	8.9µM*	-21%	?
COc1ccc(-n2c(CN3CCC(C)CC3)nc3ccc([N+](=O)[O-])cc3c2=O)c(OC)c1	3%	?	-24%	?	12%
O=[N+]([O-])c1ccc(-c2cnc(SC(c3ccccc3)c3ccccc3)[nH]2)cc1	-8%	13µM*	?	40µM*	?
N#Cc1c(/N=C/c2ccco2)sc2c1CCC2	14%	?	-29%	-28%	-3%
COc1cc(C(=O)N2c3ccccc3CCC2C)cc(OC)c1OC (centres undefined)	1%	28%[0.501 µM]	-27%	7%	13%
O=C(NNC(=S)Nc1ccccc1)NNC(=S)Nc1ccccc1	25%	14µM*	-26%	-20%	6%
COc1ccc(Cl)cc1Nc1sc(C(=O)c2ccccc2)c(N)c1C(=O)Nc1ccccc1	2%	16µM*	?	?	?
COC(=O)c1c(C)[nH]c(/C=N/Nc2ccccc2)c1C	-8%	25µM*	?	?	-2%
CCCn1c2ccc(C)cc2c2n[nH]c(=S)nc21	2%	?	-25%	-36%	26%
Cc1sc2nc(C3CC3)nc(N3CCN(S(=O)(=O)c4ccc(F)cc4)CC3)c2c1C	12%	22%[59 µM]	-12%	2%	47%
O=c1[nH]c2ccccc2c2oc(CCl)nc12	13%	35µM*	-15%	-18%	13%
CCOC(=O)c1ncccc1NC(=O)CC(=O)Nc1cccnc1C(=O)OCC	10%	·	13µM*	·	20%
Cc1ccc(-c2noc(CCCC(=O)NC3CCCCC3)n2)cc1	3%	1%	-7%	9%	29%
CCc1nc2ccc(C(=O)N(CC)CC(=O)Nc3c(F)cccc3F)cc2nc1CC	-7%	3%[12.7 µM]	-10%	-35%	19%
O=C(Nc1ccc2c(c1)OCO2)C1CC(=O)N(c2ccc3c(c2)OCCO3)C1 (centres undefined)	-8%	-7%	-3%[57.1 µM]	?	28%
COc1ccccc1NC(=S)NC(=O)/C=C/c1ccco1	3%	?	-26%[57.1 µM]	50µM*	-13%
COc1cc(NC(=O)NCCN2CCN(c3ccccc3)CC2)cc(OC)c1OC	3%	19%	-24%	-3%	4%
CCCOc1ccc(C2c3c(oc4ccccc4c3=O)C(=O)N2CCN(CC)CC)cc1OC (centres undefined)	-13%	50µM*	-4%	3%	16%
CCN1CCN(c2cc(C)c3cc(NC(=O)CCC(=O)N4CCN(c5ccccc5)CC4)ccc3n2)CC1	48%	79µM*	?	-20%	-18%
Cc1ccc(CCNC(=O)c2coc3nc4ccccc4nc23)cc1	-2%	·	40µM*	0%	29%
COc1ccc(Nc2cccccc2=O)cc1	27%	?	?	-36%	-3%
COc1ccc2[nH]cc(CCNC(=S)NCCc3ccccc3)c2c1	26%	45µM*	?	28µM*	-2%
CCOC(=O)Cc1cc(=O)n2[nH]c(-c3ccc(Cl)cc3)cc2n1	2%	5%	-8%	-4%	31%

Screens (PubChem)
